Laboratory results reported in the supplement of paper PMC10849652.
The full data set covers some 7,900 targets. This sample favours those with a hit. About 0.6% of all pairs of compound and target were hits. Values without a mark were called inactive.

Key:
Assay in all cases: log2 fold change, soluble protein after heating vs DMSO (PISA); higher = thermal stabilisation; K562 cells, 10 uM, 30 min; active = over 0.2 and 3.5 SD of the protein, either way, in both replicates (recomputed)
[1] = compound: CS(=O)(=O)c1ccc(-c2cnc(N)c(C(=O)Nc3ccccc3)n2)cc1
Procedure, shortened: (§1)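 K562 cells at 2×10^6 cells/mL were treated with 10 μM compound for 30 min. Aliquots were heated for 3 min across 48°C-58°C, pooled, and extracted in PBS with 0.5% NP-40 at 4°C; soluble protein was the supernatant after 21,000xg for 90 min. Soluble protein was quantified by TMTpro 16plex LC-MS/MS with channel sums equalised, and reported as log2 fold change in thermal stability against DMSO controls, with values from duplicates.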

[2] = compound: C[C@@H](Oc1cc(-c2cnn(C3CCNCC3)c2)cnc1N)c1c(Cl)ccc(F)c1Cl [crizotinib]
Procedure, shortened: as §1

[3] = compound: C[C@@H]1COCCN1C2=NC(=NC(=C2)C3(CC3)S(=O)(=O)C)C4=C5C=CNC5=CC=C4
Procedure, shortened: as §1

[4] = compound: C[C@H](C1=CC=C(C=C1)C(=O)NC2=C3C=CNC3=NC=C2)N
Procedure, shortened: as §1

[5] = compound: C[C@H](Nc1ncnc2nc[nH]c12)c1cc2cccc(Cl)c2c(=O)n1-c1ccccc1 [duvelisib]
Procedure, shortened: as §1

[6] = compound: Cc1cc(Nc2cc(CN3CCOCC3)c3nc(C)c(Cc4ccc(Cl)cc4F)n3n2)n[nH]1 [gandotinib]
Procedure, shortened: as §1

[7] = compound: Cc1cc(Nc2cc(N3CCN(C)CC3)nc(Sc3ccc(NC(=O)C4CC4)cc3)n2)n[nH]1 [tozasertib]
Procedure, shortened: as §1

[8] = compound: Cc1cc(SCc2sc(-c3ccc(C(F)(F)F)cc3)nc2C)ccc1OCC(=O)O
Procedure, shortened: as §1

[9] = compound: Cc1ccc(-n2nc(C(C)(C)C)cc2NC(=O)Nc2ccc(OCCN3CCOCC3)c3ccccc23)cc1 [doramapimod]
Procedure, shortened: as §1

[10] = compound: Cc1ccc(C(=O)N(CCCN)[C@@H](c2nc3cc(Cl)ccc3c(=O)n2Cc2ccccc2)C(C)C)cc1 [ispinesib]
Procedure, shortened: as §1

[11] = compound: Cc1ccc(NC(=O)c2ccc(CN3CC[C@H](N(C)C)C3)c(C(F)(F)F)c2)cc1Nc1nccc(-c2cncnc2)n1 [bafetinib]
Procedure, shortened: as §1

[12] = compound: Cc1cccc(CC(=O)N2CCc3c2ccc(-c2cn(C)c4ncnc(N)c24)c3F)n1
Procedure, shortened: as §1

[13] = compound: Cc1cn(-c2cc(NC(=O)c3ccc(C)c(Nc4nccc(-c5cccnc5)n4)c3)cc(C(F)(F)F)c2)cn1 [nilotinib]
Procedure, shortened: as §1

[14] = compound: Cc1nc(Nc2n[nH]c3c2CN(C(=O)N[C@H](CN(C)C)c2ccccc2)C3(C)C)c2sccc2n1
Procedure, shortened: as §1

[15] = compound: Cc1nc(Nc2ncc(C(=O)Nc3c(C)cccc3Cl)s2)cc(N2CCN(CCO)CC2)n1 [dasatinib]
Procedure, shortened: as §1

[16] = compound: Cc1ncc(-c2ccnc(Nc3ccc(S(C)(=O)=O)cc3)n2)n1C(C)C
Procedure, shortened: as §1

[17] = compound: Cn1cc(-c2ccc3c(c2)CCN3C(=O)Cc2cccc(C(F)(F)F)c2)c2c(N)ncnc21
Procedure, shortened: as §1

[18] = compound: Cn1cc(-c2ccc3nnc(C(F)(F)c4ccc5ncccc5c4)n3n2)cn1
Procedure, shortened: as §1

[19] = compound: Cn1cncc1[C@@](N)(c1ccc(Cl)cc1)c1ccc2c(c1)c(-c1cccc(Cl)c1)cc(=O)n2C [tipifarnib]
Procedure, shortened: as §1

[20] = compound: FC(F)(F)c1ccc(/C=C/c2nc(COc3ccc(CCCCn4ccnn4)cc3)co2)cc1 [mubritinib]
Procedure, shortened: as §1

UniProt Q86VR2, sequence (Q86VR2 whole entry, looked up): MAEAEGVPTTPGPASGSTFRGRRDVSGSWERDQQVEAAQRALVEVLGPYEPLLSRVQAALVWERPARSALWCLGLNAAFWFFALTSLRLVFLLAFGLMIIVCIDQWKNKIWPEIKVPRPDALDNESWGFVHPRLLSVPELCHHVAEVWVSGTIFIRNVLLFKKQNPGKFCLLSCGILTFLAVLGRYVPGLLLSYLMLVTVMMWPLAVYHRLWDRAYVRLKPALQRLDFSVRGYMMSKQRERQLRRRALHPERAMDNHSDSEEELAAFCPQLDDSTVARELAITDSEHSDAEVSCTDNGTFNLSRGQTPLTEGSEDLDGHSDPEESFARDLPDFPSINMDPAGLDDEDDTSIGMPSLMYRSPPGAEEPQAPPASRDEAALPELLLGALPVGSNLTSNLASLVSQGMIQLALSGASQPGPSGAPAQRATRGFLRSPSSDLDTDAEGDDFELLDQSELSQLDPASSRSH
UniProt Q9NR46, sequence (Q9NR46 whole entry, looked up): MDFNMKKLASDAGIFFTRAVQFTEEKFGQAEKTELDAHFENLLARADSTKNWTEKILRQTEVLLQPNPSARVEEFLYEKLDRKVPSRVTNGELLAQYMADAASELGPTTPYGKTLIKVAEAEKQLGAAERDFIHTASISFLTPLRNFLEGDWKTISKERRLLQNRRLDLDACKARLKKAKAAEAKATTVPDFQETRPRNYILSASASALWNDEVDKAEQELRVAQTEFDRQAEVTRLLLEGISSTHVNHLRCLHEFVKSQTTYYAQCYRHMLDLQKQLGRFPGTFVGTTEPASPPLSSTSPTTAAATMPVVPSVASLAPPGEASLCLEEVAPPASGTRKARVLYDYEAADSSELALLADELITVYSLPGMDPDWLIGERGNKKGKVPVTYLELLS
UniProt Q9NX18, sequence (Q9NX18 whole entry, looked up): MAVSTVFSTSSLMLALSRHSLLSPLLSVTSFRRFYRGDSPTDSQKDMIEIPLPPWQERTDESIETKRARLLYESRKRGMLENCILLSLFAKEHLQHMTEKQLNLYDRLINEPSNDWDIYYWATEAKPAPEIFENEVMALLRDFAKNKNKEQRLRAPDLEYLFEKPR
UniProt Q9UKM9, sequence (Q9UKM9 whole entry, looked up): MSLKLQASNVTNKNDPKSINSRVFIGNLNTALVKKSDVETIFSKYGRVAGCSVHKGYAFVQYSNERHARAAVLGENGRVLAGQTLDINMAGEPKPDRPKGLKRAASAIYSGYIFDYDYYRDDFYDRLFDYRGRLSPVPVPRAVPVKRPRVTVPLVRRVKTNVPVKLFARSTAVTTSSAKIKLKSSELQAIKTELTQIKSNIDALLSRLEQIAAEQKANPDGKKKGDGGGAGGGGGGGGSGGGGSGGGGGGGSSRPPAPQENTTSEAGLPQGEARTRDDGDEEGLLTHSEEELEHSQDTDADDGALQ
UniProt P63208, sequence (P63208 whole entry, looked up): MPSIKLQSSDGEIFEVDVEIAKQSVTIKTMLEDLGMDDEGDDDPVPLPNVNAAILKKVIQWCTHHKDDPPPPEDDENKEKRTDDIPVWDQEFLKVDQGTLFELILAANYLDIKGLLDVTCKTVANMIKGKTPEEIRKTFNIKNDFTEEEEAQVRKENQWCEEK
UniProt Q14151, sequence (Q14151 whole entry, looked up): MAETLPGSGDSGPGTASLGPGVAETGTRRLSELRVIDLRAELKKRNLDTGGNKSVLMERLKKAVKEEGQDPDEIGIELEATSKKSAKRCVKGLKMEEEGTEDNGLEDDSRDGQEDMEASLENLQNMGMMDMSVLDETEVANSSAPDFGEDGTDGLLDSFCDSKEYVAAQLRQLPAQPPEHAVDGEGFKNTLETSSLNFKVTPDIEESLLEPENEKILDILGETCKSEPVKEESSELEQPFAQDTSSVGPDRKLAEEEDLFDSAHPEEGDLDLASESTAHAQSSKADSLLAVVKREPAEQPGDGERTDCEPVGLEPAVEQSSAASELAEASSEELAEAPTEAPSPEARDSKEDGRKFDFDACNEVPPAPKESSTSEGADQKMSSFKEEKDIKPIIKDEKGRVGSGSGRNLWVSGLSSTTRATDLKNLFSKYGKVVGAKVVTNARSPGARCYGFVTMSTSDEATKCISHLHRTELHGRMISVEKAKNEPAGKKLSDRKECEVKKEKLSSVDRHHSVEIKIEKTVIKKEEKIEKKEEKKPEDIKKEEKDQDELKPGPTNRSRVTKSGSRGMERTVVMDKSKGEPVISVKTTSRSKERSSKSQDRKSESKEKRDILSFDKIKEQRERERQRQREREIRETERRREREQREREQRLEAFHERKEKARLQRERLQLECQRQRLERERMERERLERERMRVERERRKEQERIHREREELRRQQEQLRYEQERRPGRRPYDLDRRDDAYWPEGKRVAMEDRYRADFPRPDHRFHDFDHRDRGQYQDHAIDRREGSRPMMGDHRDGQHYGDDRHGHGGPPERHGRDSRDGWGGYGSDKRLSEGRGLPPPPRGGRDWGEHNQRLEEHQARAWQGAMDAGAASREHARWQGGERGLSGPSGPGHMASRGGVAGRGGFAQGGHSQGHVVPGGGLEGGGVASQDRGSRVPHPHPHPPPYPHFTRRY
UniProt P58004, sequence (P58004 whole entry, looked up): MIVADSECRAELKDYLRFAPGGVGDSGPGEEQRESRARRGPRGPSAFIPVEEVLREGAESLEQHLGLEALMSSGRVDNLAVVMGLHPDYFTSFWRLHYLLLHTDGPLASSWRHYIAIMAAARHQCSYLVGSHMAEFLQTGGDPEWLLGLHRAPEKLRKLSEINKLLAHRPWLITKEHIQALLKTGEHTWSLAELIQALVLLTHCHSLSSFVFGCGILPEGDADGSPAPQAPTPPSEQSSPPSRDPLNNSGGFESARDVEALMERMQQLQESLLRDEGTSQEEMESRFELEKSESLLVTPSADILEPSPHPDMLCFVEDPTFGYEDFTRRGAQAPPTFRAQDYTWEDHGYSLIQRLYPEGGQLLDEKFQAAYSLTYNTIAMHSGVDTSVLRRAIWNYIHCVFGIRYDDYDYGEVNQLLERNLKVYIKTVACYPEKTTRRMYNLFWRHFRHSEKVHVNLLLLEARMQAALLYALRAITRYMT
UniProt Q99590, sequence (Q99590 whole entry, looked up): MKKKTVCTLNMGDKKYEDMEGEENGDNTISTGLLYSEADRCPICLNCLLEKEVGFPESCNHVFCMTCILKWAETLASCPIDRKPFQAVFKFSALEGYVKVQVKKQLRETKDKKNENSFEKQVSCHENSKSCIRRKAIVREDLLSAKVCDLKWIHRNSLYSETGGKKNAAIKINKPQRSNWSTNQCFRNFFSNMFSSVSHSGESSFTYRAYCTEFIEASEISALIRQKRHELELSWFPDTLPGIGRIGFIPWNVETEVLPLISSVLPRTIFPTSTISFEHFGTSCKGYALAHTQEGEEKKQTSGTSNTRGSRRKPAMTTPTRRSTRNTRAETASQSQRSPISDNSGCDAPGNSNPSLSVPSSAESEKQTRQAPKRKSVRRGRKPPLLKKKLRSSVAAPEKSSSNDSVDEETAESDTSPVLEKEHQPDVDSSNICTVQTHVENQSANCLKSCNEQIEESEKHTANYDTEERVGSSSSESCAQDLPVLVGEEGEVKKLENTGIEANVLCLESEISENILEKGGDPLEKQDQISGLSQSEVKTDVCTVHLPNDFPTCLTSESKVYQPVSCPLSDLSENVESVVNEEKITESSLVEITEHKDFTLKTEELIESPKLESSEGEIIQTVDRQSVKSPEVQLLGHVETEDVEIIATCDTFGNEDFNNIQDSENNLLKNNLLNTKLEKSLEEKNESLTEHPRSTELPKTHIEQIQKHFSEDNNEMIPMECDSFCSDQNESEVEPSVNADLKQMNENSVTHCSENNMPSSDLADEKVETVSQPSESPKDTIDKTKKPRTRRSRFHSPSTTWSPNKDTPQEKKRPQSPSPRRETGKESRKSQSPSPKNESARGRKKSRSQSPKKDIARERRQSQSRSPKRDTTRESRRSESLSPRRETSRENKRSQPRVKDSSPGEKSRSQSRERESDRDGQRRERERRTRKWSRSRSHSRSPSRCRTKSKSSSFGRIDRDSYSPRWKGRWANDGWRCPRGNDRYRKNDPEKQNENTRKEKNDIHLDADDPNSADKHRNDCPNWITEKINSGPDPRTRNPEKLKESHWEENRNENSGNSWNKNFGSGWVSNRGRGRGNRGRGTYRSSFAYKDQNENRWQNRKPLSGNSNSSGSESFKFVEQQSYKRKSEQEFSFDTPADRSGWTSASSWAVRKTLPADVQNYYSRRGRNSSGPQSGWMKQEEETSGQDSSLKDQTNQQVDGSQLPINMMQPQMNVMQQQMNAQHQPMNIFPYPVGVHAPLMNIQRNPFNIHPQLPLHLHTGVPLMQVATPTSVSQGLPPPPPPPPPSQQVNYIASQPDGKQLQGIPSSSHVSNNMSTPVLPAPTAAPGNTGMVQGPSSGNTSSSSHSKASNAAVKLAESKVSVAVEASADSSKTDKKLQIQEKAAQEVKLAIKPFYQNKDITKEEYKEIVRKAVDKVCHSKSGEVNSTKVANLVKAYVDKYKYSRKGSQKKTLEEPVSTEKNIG
UniProt Q04864, sequence (Q04864 whole entry, looked up): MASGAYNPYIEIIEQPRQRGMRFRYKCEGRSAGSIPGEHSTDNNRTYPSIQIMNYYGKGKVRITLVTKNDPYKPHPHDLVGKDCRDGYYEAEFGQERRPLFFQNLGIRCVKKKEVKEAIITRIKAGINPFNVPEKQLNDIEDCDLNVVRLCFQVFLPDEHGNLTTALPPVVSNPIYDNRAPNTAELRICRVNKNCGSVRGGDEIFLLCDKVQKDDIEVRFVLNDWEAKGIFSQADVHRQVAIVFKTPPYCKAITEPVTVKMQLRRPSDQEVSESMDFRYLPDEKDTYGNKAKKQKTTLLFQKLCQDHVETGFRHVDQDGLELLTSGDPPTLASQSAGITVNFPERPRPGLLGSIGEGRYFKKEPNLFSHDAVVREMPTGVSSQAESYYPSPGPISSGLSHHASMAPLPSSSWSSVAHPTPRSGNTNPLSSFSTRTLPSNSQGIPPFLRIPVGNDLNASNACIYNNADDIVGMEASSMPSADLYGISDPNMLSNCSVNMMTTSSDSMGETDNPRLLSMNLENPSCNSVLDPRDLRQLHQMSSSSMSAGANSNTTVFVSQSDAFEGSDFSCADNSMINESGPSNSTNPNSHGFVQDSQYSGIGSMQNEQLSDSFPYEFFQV

Target	log2 fold change [1]	log2 fold change [2]	log2 fold change [3]	log2 fold change [4]	log2 fold change [5]	log2 fold change [6]	log2 fold change [7]	log2 fold change [8]	log2 fold change [9]	log2 fold change [10]	log2 fold change [11]	log2 fold change [12]	log2 fold change [13]	log2 fold change [14]	log2 fold change [15]	log2 fold change [16]	log2 fold change [17]	log2 fold change [18]	log2 fold change [19]	log2 fold change [20]
RPRD1B (UniProt Q9NQG5)	-0.104	0.072	0.062	-0.042	0.078	-0.227	0.023	0.062	-0.044	0.039	-0.036	0.04	-0.036	-0.072	-0.099	-0.024	-0.021	-0.035	-0.039	0.032
RPS27A (UniProt P62979)	0.05	0.053	-0.229	0.088	-0.218	0.347	0.013	0	-0.049	-0.047	0.147	0.023	0.056	0.2	0.119	0.007	-0.172	0	0.079	-0.121
SEC23A (UniProt Q15436)	0.001	-0.016	0.061	-0.102	0.017	-0.109	0.021	0.03	-0.092	0.023	-0.011	0.024	-0.012	0.014	-0.07	-0.009	-0.018	-0.052	-0.013	-0.002
RALY (UniProt Q9UKM9)	-0.149	-0.068	-0.138	0.316	-0.161	0.098	0.051	0.043	0.01	-0.082	0.077	-0.069	-0.029	0.051	0.249	-0.151	-0.596	-0.011	-0.118	-0.257
SLC1A5 (UniProt Q15758)	0.026	0.13	0.072	-0.186	0.044	-0.105	-0.064	-0.091	-0.007	0.167	0.041	0.004	0.067	0.023	0.023	0.014	0.035	-0.032	0.026	0.052
SESN2 (UniProt P58004)	0.042	-0.191	-0.028	0.077	-0.018	-0.046	0	0.006	0.192	-0.322	-0.09	0.136	-0.02	-0.207	-0.034	-0.063	0.069	-0.069	-0.213	0.042
SCAF11 (UniProt Q99590)	0.021	-0.06	-0.069	0.229	-0.069	0.543	-0.037	-0.106	-0.05	-0.012	0.173	-0.144	0.078	-0.007	0.144	0.379	-0.05	-0.03	0.067	0.052
SDHAF2 (UniProt Q9NX18)	-0.042	-0.183	0.07	-0.111	0.082	0.057	0.002	-0.125	-0.051	0.006	-0.083	0.166	-0.02	0.022	0.057	-0.007	0.056	0.017	0.007	0.058
SKP1 (UniProt P63208)	-0.052	0.027	-0.039	-0.19	-0.054	-0.035	0.001	0.038	-0.096	0.089	-0.003	0.289 (active)	0.024	-0.011	0.007	0.012	0.047	-0.017	-0.06	-0.001
SH3GLB2 (UniProt Q9NR46)	0.031	-0.104	-0.101	0.013	-0.022	-0.183	0.014	0.073	0.013	-0.052	-0.029	0.044	-0.051	-0.15	-0.147	-0.066	0.006	-0.1	-0.091	0.098
SAFB2 (UniProt Q14151)	-0.079	-0.016	-0.316	0.164	-0.155	0.184	-0.027	0.006	0.089	-0.043	0.17	-0.018	-0.016	0.117	0.183	-0.054	-0.135	-0.058	0.085	-0.077
RETREG3 (UniProt Q86VR2)	0.016	-0.076	0.081	0.024	0.005	0.007	0.006	0.033	-0.052	-0.459 (active)	-0.164	-0.032	0.015	0.003	-0.045	0.033	-0.007	0.11	-0.034	0
REL (UniProt Q04864)	0.079	-0.04	0.005	0.02	-0.034	-0.321	0.026	0.028	-0.003	-0.088	-0.185	0.03	-0.094	-0.438 (active)	-0.115	-0.018	0.013	0.059	-0.011	0.034
RPS6KA2 isoform 2 (UniProt Q15349)	0.026	-0.148	0.128	-0.057	0.047	-0.048	0.042	0.063	-0.057	-0.058	-0.112	0.15	0.008	-0.571 (active)	-0.228	-0.013	0.001	0.021	-0.069	0.085
RB1CC1 (UniProt Q8TDY2)	0.062	0.041	-0.006	0.033	-0.006	0.132	-0.013	0.011	0.037	-0.02	-0.037	0.014	0.009	0.078	-0.103	-0.012	0.029	0.017	-0.069	0.026
RPS20 isoform 2 (UniProt P60866)	-0.062	0.013	-0.176	0.174	-0.034	0.129	0.008	0.004	0.048	-0.066	0.178	-0.005	-0.006	0.223	0.05	-0.071	-0.078	-0.008	0.094	-0.059
